# HEK293 tox – cytotoxicity in counter-screen for GLP-1R inverse agonists | 0.13% of 410,000 active | HEK293 cAMP-luciferase reporter cells, luminescence, 24 h | Potency, µM (series often up to 38.3 µM), for inactives: at the top dose activity change, negative = inhibition, most hits filed as inhibitors;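 also: loss of luciferase light is scored as toxicity; potency is read from the fitted curve at half-maximal effect; % is scaled to controls: 0 for no effect and ±100 for the full control effect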
#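 Cells in DMEM/10% Nu serum/1% pen-strep, 1536-well format. Pre-incubated 12 h, dosed with 23 nL compound, incubated a further 24 h. Luciferase detection, 12 min at room temp, luminescence.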
# GLS inh – inhibitors of human glutaminase (GLS) | GLS enzymatic activity, qHTS titration | AID 624170 | 0.21% of 410,000 active | Potency, µM (titrated, usually from 45.5 µM), for the others: top-dose activity change, negative = inhibition, most hits filed as inhibitors | O94925; also: potency is read from the fitted curve at half-maximal effect; % is scaled to controls: 0 for no effect and ±100 for the full control effect
#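 Read-out is an Amplex red fluorescence increase coupled through glutamate oxidase and HRP, measured before and after 30 min room-temperature incubation. hKGA is in 45 mM KH2PO4 (pH 8.2) with 0.02% Tween-20; glutamine added as 1mM solution.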
# GLP-1R inv ag – acts as inverse agonist at human GLP-1 receptor. HEK293 GLP-1R CRE-luciferase, luminescence, 24 h; GLP-1R form is constitutively active. Potency, µM (series often up to 38.3 µM), inactives show top-dose activity change, negative = inhibition, usual class: inhibitors. 1.6% of 410,000 active; also: potency is read from the fitted curve at half-maximal effect; % is scaled to controls: 0 for no effect and ±100 for the full control effect; nearly all actives have a fitted effect of over 55% in size
# Target sequence (P43220 whole entry, looked up): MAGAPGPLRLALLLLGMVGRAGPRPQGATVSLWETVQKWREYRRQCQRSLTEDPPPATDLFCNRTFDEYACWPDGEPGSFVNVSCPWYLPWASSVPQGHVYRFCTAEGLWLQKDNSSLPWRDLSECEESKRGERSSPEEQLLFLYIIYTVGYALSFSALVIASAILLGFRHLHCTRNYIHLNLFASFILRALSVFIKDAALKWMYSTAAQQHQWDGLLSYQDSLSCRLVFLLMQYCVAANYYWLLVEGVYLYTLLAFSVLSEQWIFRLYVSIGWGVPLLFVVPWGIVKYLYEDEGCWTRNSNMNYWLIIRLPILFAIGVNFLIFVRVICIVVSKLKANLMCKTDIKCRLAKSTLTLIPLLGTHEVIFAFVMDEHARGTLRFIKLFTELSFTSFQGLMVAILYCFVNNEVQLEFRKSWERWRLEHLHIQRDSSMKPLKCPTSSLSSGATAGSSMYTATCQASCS
#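 Inverse agonism was detected as reduced cAMP-driven luciferase luminescence after 24 h compound treatment. The cells were HEK293 clones expressing constitutively active human GLP-1R with the reporter. Reporter-only and GPR119 cell lines served as counterscreen controls.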
# hERG WT inh – KCNH2 (human, wildtype) channel inhibition. Q12809. U2OS, BacMam KCNH2, thallium flux FluxOr; active compounds read low. activity change, % at 1.84 µM. 0.37% of 340,000 active;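 active = maximum activity change below -70%; inconclusive = maximum activity change between -70% and -50%; inactive = maximum activity change above -50%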; also: % is scaled to controls: 0 for no effect and ±100 for the full control effect
#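 U2OS cells were transduced with wild-type KCNH2 virus (2.03 x 10^8 / mL) for 4 h at room temperature, then cultured overnight at 37 C. Thallium flux was read with FluxOr dye. Rate constants were normalized to DMSO controls.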
# KCNH2 3.1 inh – inhibitors of human KCNH2 3.1 potassium channel isoform; U2OS KCNH2 3.1, thallium flux FluxOr; active compounds read low; activity change, % (tested at about 1.8 µM); 0.95% of 340,000 active;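 active = maximum activity change below -70%; inconclusive = maximum activity change from -70% to -50%; inactive = maximum activity change above -50%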;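 also: thallium influx rate constant from kinetic fluorescence after stimulation buffer; % is scaled to controls: 0 for no effect and ±100 for the full control effect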
#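 Normalized rate constant (relative to positive and negative DMSO controls) derived from a 2 min kinetic fluorescence read after stimulation; U2OS cells expressing the 3.1 isoform via virus at 1.77 x 10^8 /mL.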
# GLP1R ag – GLP-1 receptor (human) agonism | Potency, µM (top dose mostly 45.6 µM), without a hit: at the top dose activation, actives largely listed as activators | AID 624172 | HEK293 GLP-1R CRE-luciferase, luminescence, 4-6 h; cells express a hypersensitive GLP-1R form | 0.007% of 380,000 active; also: potency is read from the fitted curve at half-maximal effect; % of control where 0% means no effect
# Numbers without * were called inactive; ? = inconclusive; nt = no result given; [ ] = remark or other dose. Shown are actives, neighbours in structure and some others; about 2.8% of the full set was active somewhere. Unless noted, calls follow the shape of the dose curve; as a rule, active = well fitted curve in the direction sought with a large enough effect; inconclusive = small, poorly fitted or top-dose-only effect, or another doubt; inactive = no such curve, though single readings can be large; an effect the other way counts as inactive or inconclusive.
SMILES,HEK293 tox,GLS inh,GLP-1R inv ag,hERG WT inh,KCNH2 3.1 inh,GLP1R ag
Cc1ccc(CN2CCN(CCCc3ccccc3)CC2CCO)cc1 (centres undefined),5.5%,2.0%,?,9.9,-75.4*,14.6%
Cc1nonc1C(=O)N/N=C/c1ccc([N+](=O)[O-])o1,-1.7%,-0.1%,27.1%,2.9,8.1,-5.0%
CCOc1ccc(-c2cc(C(=O)NCCOC)[nH]n2)c(C)c1,6.9%,3.6%,3.0%,nt,nt,6.8%
CN(C)S(=O)(=O)c1cccc(-n2sc3ccccc3c2=O)c1,-16.4%,?,1.1%,0.3,1.9,3.3%
CC(C)(C)n1ncc2c(=O)n(CC(=O)NCc3ccccc3)cnc21,?,-13.3%,4.47µM*,-6.2,-3.4,-14.2%
COc1ccccc1CNC(=O)C1CCCN(c2cnccn2)C1 (centres undefined),-1.0%,-2.0%,38.0%,1.5,4.7,-4.3%
COc1cc(C(=O)CC2(O)C(=O)N(Cc3ccccc3Cl)c3ccccc32)cc(OC)c1OC (centres undefined),4.3%,-9.8%,-8.7%,nt,nt,nt
O=c1oc2ccccc2c(Nc2cccc(O)c2)c1[N+](=O)[O-],-20.6%,40.4%,14.9%,-20.1,-5.6,5.1%
CN(C)C(=O)CSc1nc2ccccc2n1Cc1ccccc1,0.0%[1.53 µM],-5.4%,?,6.8,18.0,19.5%
Cn1ccnc1SCC(=O)N1CCc2ccccc21,?,7.4%,2.9%,-6.4,-4.5,-3.9%
C/C(=N\NC(=O)c1n[nH]c2c1CCC2)c1cccs1,-19.7%,0.4%,-24.1%,0.6,-118.3*,-0.5%
CCOC(=O)C1(Cc2ccccc2C)CCCN(C(=O)COC)C1 (centres undefined),13.5%,0.2%,1.4%,7.0,-106.9*,2.6%
COC(=O)C1=C(C)N(Cc2ccccc2)C(=NCCc2cccnc2)N[C@H]1c1ccc(Br)cc1,-50.8%,0.2%,?,-48.1,-89.2*,-0.7%
O=C1CC(N(CCc2ccccc2)C(=S)Nc2ccccc2)C(=O)N1c1ccc(F)cc1 (centres undefined),?,-0.5%,4.47µM*,-1.8,-79.8*,0.3%
CCCCc1cc(=O)oc2cc(C)c3c(C)coc3c12,9.1%,-2.5%,7.3%,nt,nt,nt
Cc1ccc(S(=O)(=O)N2c3cc(C)ccc3OCC2C(C)(C)C)cc1 (centres undefined),?,-0.8%,5.01µM*,-7.4,1.2,-11.3%
CC(C)(C)OC(=O)N(CCc1ccccc1)Cc1ccc(OCc2cccc(NC(=O)/C=C/c3ccccc3)c2)cc1,0.6%,-7.0%,?,-3.3,-6.1,-0.3%
Cc1cccc(NC(=O)c2cc([N+](=O)[O-])ccc2Cl)c1O,-5.0%,?,?,-8.7,-4.3,0.4%
CCN(CC)CCSc1nc2ccccc2n1Cc1ccccc1,-9.1%,0.3%,?,?,-75.3*,-3.1%
COc1cccc(-c2cc(C(=O)Nc3ccc(N(C)C(C)=O)cc3)c3cc(Br)ccc3n2)c1,-13.3%,13.6%,?,-11.1,-0.3,-8.3%
CCCCCCCCNCCS(=O)(=O)NCCCCCCCC,9.3%,17.4%,3.2%,-44.5,-21.1,1.6%
Cc1cccc(NC(=O)c2ccc(Cl)c(S(=O)(=O)N3CCc4ccccc43)c2)n1,2.9%,-1.3%,11.2µM*,12.7,-31.3,-1.2%
CCOC(=O)C(=O)NCC(c1cccs1)S(=O)(=O)c1ccc(F)cc1 (centres undefined),-14.6%,5.6%,5.0%,-9.7,-137.5*,-1.8%
CCOC(=O)c1c(/N=C/N(C)C)sc(/C=N/Nc2ccccc2)c1-c1ccc(Cl)cc1,3.4%,18.3%,10µM*,4.7,-12.3,0.4%
O=C1C(=C(c2ccccc2)c2ccccc2)Nc2ccccc21,?,0.7%,3.16µM*,7.9,-7.6,1.5%
SMILES,HEK293 tox,GLS inh,GLP-1R inv ag,hERG WT inh,KCNH2 3.1 inh,GLP1R ag
Cc1ccc(NC(=O)c2cccn2-c2nnc(N3CCCCC3)s2)cc1Cl,2.1%,-5.2%,?,nt,nt,nt
CN1CCN(CC(=O)Nc2sc3c(c2C(=O)Nc2ccccc2)CCCC3)CC1,-17.8%,9.2%,?,-91.6*,-95.4*,2.2%
O=C(NCCC1=CCCCC1)c1ccc2c(c1)N(Cc1ccc(Cl)cc1)C(=O)c1ccccc1S2(=O)=O,-9.1%,-9.0%,?,nt,nt,-2.7%
CN(C(=O)c1cc(S(=O)(=O)N2CCc3ccccc32)cn1C)C1CCCCC1,-22.1%,3.8%,-27.7%,-7.6,1.6,6.8%
Cc1cccc(CC(=O)Nc2ccc(C(=O)N3CCOCC3)cc2)c1,10.5%,0.0%,5.6%,-11.4,9.3,6.6%
CCc1ccccc1Nc1sc(C(=O)c2ccccc2)c(N)c1S(=O)(=O)c1ccccc1,-2.1%,0.7%,?,nt,nt,nt
CCCOc1ccc(N2C(=O)CC(N(CCc3ccc(OC)c(OC)c3)C(=S)Nc3ccccc3)C2=O)cc1 (centres undefined),-21.0%,8.4%,5.62µM*,-5.9,-1.6,-4.4%
CCc1ccc(N(C(=O)c2ccco2)C(C(=O)NC2CCCC2)c2ccco2)cc1 (centres undefined),-19.8%,0.5%,10µM*,22.1,7.5,-3.4%
CCOCCCNC(=S)NNC(=O)CCn1nc(C)c(Br)c1C,?,23.4%,5.62µM*,11.6,22.2,2.7%
CCOC(=O)C1CCCN(C(=O)c2ccc3c(c2)N(Cc2cccc(Cl)c2)C(=O)c2ccccc2S3(=O)=O)C1 (centres undefined),-0.5%,-9.2%,-14.3%,nt,nt,nt
Cc1ccc(N(CC(=O)NC2CCCCC2)C(=O)CNC(=O)c2ccco2)cc1C,-4.9%,0.4%,-4.3%,-8.1,8.8,8.1%
Oc1ccccc1/C=N/NC(=S)NC1CC2C=CC1C2 (centres undefined),0.0%,0.0%,7.94µM*,0.6,7.0,?
CCOc1ccc(C(=O)OCC(=O)N(Cc2ccccc2)Cc2ccccc2)cc1OC,-9.7%,-2.1%,10µM*,0.1,-2.1,5.0%
OC(COc1ccc(Cl)c2ccccc12)CN1CCN(c2ccccn2)CC1 (centres undefined),-5.0%,14.3%,10µM*,-11.6,-33.3,0.0%
Cc1ccc(C(=O)/C=C/c2cn(CC(O)CN3CCc4ccccc43)c3ccccc23)cc1 (centres undefined),-10.6%,20.5%,?,nt,nt,nt
